The values that follow come from PubChem BioAssay (NCATS).

Records with an inconclusive call do not appear. Active and inactive are the calls of the source. Calls come from the whole dose curve; as a rule, active = well fitted cell-killing curve with a large enough effect; inconclusive = small, poorly fitted or top-dose-only effect, or effect the other way; inactive = flat fitted curve, though single readings scatter.
% is set by controls: 0 for no effect and ±100 for the full control effect; potency is the fitted concentration of half-maximal effect.

One assay deals with Tov-21-G. As to the kind of experiment: Primary qHTS to identify gynecologic anti-cancer compounds using libraries of approved drugs and bioactive compounds (AID 1345084). Note: nearly all actives have a fitted effect of over 55% in size. The settings on record: Gynecologic cancer cell panel viability, ATPlite luminescence, 48 h; series mostly up to 57.5 µM; activity change, negative = cytotoxicity: at the top concentration. Put shortly: (§1)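 48 h compound exposure at 37 C, 5% CO2; five-point qHTS. ATPlite luminescence readout of cell ATP.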
Background: In qHTS, concentration-response curves come from the screen itself.
Regarding `CC1=C(C(=O)OC2CCCCC2)C(c2ccc([N+](=O)[O-])cc2)C2=C(CC(C)(C)CC2=O)N1` (stereo unspecified), the “activity change, negative = cytotoxicity” value was -4.36% (inactive).

Consider `C=C[C@H](/C=C\c1ccc(O)cc1)c1ccc(O)cc1`, for which the “activity change, negative = cytotoxicity” value was -19.4% (inactive).

`C=C1C(=O)O[C@H]2/C=C(/C)[C@@H](OC(C)=O)C/C=C(\C)C[C@@H](OC(=O)/C(=C/C)COC(=O)/C(=C/C)CO)[C@@H]12`: the Potency is 8.91 µM (active).

For the molecule `CNc1cccc(CCOc2ccc3c(c2)CN(CC(F)(F)F)C(=O)[C@H](CC(=O)O)C3)n1`, the Potency is 0.501 µM (active).

With `O=C(O)CCc1nccc2c1[nH]c1ccccc12`, the “activity change, negative = cytotoxicity” value is -28.1% (inactive).

Turning to `COC1CC/C=C(\C)C(=O)Nc2cc(O)cc(c2)CC(C)CC(OC)C(O)C(C)/C=C(\C)C1OC(N)=O` (stereo unspecified), the Potency is 3.98 µM (active).

Regarding `COCc1c(Cl)ccc2c1CC[C@H]2c1ncc[nH]1`, the Potency is 10 µM (active).

As for `COc1cc(OC)c2c(=O)[nH]c(-c3cc(C)c(OCCO)c(C)c3)nc2c1`, the “activity change, negative = cytotoxicity” value is -24.4% (inactive).

As for `OC(c1ccc(-c2ccc(CN3CCN(Cc4ccncc4)CC3)cc2)c(F)c1)(C(F)(F)F)C(F)(F)F`, the “activity change, negative = cytotoxicity” value was 5.3% (inactive).

For the molecule `O=C(CCl)Nc1cccc(NC2=NS(=O)(=O)c3ccccc32)c1`, the “activity change, negative = cytotoxicity” value was -26.3% (inactive).

In the case of `Cc1cc(C)c2c(c1)C(N(Cc1cc(C(F)(F)F)cc(C(F)(F)F)c1)c1nnn(C)n1)CCCN2CC1CCC(C(=O)O)CC1` (stereo unspecified), the “activity change, negative = cytotoxicity” value is -21.3% (inactive).

In the case of `Cc1nc2ccc(-n3ncc(C(=O)c4cc5ccccc5[nH]4)c3N)cc2[nH]1`, the Potency is 28.2 µM (active).

Take `C=C1C(=O)OC2/C=C(/C)C3=CC(=O)C(C)(CC(OC(=O)/C(C)=C/COC(C)=O)C12)O3` (stereo unspecified): the Potency is 11.2 µM (active).

Consider `O=C(Nc1ccc(-n2nc(C(F)(F)F)cc2C(F)(F)F)cc1)c1ccncc1F`, for which the “activity change, negative = cytotoxicity” value is -0.517% (inactive).

Consider `C=C1CCC2[C@](C)(CCC[C@@]2(C)C=O)[C@H]1CC/C(C)=C/CO` (stereo partly specified), for which the “activity change, negative = cytotoxicity” value was -4.4% (inactive).

Take `CC1CCCC(O)CC(=O)c2c(O)cc(O)cc2CC(=O)O1` (stereo unspecified): the “activity change, negative = cytotoxicity” value was -29.6% [at 38.5 µM] (inactive).

The subject of a further assay is Tov112D. The description is as above. The conditions noted are these: Gynecologic cancer cell panel viability, ATPlite luminescence, 48 h; series mostly up to 57.5 µM; activity change, negative = cytotoxicity: at the top concentration. The procedure, abridged:
as §1
(Cellular ATP, detected with luciferase, serves as a proxy for viable cell number.)
On to `C=C(C)C(=O)OC1CC(CO)CCC/C(CO)=C/C2OC(=O)C(=C)C21` (stereo unspecified), for which the “activity change, negative = cytotoxicity” value was 1.84% [at 38.5 µM] (inactive).

On to `CC1=C(C(=O)OC2CCCCC2)C(c2ccc([N+](=O)[O-])cc2)C2=C(CC(C)(C)CC2=O)N1` (stereo unspecified), for which the “activity change, negative = cytotoxicity” value was -28.6% (inactive).

Take `CC1(C)CC[C@]2(C(=O)O[C@@H]3O[C@H](CO)[C@@H](O)[C@H](O)[C@H]3O)CC[C@]3(C)C(=CCC4[C@@]5(C)CC[C@H](O[C@@H]6O[C@H](C(=O)O)[C@H](O)[C@H](O)[C@H]6O)C(C)(C)C5CC[C@]43C)[C@@H]2C1` (stereo partly specified): the “activity change, negative = cytotoxicity” value is 21.6% [at 25.3 µM] (inactive).

On to `O=C(Nc1ccc(-c2ccnc(Nc3ccc(N4CCOCC4)cc3)n2)cc1)C1CCCN1` (stereo unspecified), for which the “activity change, negative = cytotoxicity” value is 2.65% (inactive).

With `C=C[C@H](/C=C\c1ccc(O)cc1)c1ccc(O)cc1`, the “activity change, negative = cytotoxicity” value was -10.7% (inactive).

Regarding `CNc1cccc(CCOc2ccc3c(c2)CN(CC(F)(F)F)C(=O)[C@H](CC(=O)O)C3)n1`, the “activity change, negative = cytotoxicity” value was -15.3% (inactive).

Turning to `C=C1C(=O)O[C@@H]2C[C@@]3(C)CCCC(=C)[C@]3(O)C[C@H]12`, the “activity change, negative = cytotoxicity” value is 5.71% (inactive).

For the molecule `O=C(O)CCc1nccc2c1[nH]c1ccccc12`, the “activity change, negative = cytotoxicity” value is -1% (inactive).

Turning to `CCNc1nc(Nc2cc(F)c(C(=O)N3CCOCC3)cc2OC)ncc1C(F)(F)F`, the “activity change, negative = cytotoxicity” value is -0.396% (inactive).

Take `Cc1[nH]c(/C=C2\C(=O)Nc3ccc(F)cc32)c(C)c1C(=O)NCCN1CCCC1`: the “activity change, negative = cytotoxicity” value is -25.2% (inactive).

On to `C/C(=C\Cc1c(O)c(Cl)c(C)c(C=O)c1O)CC/C=C(\C)[C@H]1CC(=O)C(C)(C)O1`, for which the “activity change, negative = cytotoxicity” value is -27.2% [at 25.3 µM] (inactive).

`CCn1c(=O)c(-c2ccc(-c3cncs3)cc2Cl)cc2cnc(Nc3ccc(N4CCN(C)CC4)cc3)nc21`: the “activity change, negative = cytotoxicity” value was -0.988% (inactive).

As for `c1ccc(-c2ccc(CNc3nc(-c4ccccn4)nnc3-c3ccccc3)cc2)cc1`, the Potency is 11.2 µM (active).

As to `CC(=O)c1c(C)cc2cccc(O)c2c1O[C@@H]1O[C@H](CO)[C@@H](O)[C@H](O)[C@H]1O`, the “activity change, negative = cytotoxicity” value was 0.954% [at 38.5 µM] (inactive).

As for `COc1cc(OC)c2c(=O)[nH]c(-c3cc(C)c(OCCO)c(C)c3)nc2c1`, the “activity change, negative = cytotoxicity” value is -16.3% (inactive).

As to `C/C=C(\C)C(=O)O[C@H]1C=CC(=O)O[C@H]1/C=C/[C@@H](O)[C@H](C)O`, the “activity change, negative = cytotoxicity” value is -3.4% (inactive).

`OC(c1ccc(-c2ccc(CN3CCN(Cc4ccncc4)CC3)cc2)c(F)c1)(C(F)(F)F)C(F)(F)F`: the “activity change, negative = cytotoxicity” value was -4.42% (inactive).

For `CC1CC(=O)C2=C(C1)C1OC1C1(O)C2C(=O)c2cccc(O)c2C1O` (stereo unspecified), the Potency was 0.0891 µM (active).

As to `CCn1nc(C2CCN(C(=O)CCO)CC2)nc1-c1cnc(N)c(-c2nnc(C(C)(C)C)o2)n1`, the “activity change, negative = cytotoxicity” value was 11.6% (inactive).

`COC1CC(=O)C23C(=O)NC(Cc4c[nH]c5ccccc45)C2C(C)C2(C)OC2C3/C=C/CC(C)CC1O` (stereo unspecified): the “activity change, negative = cytotoxicity” value is -16% [at 25.3 µM] (inactive).

For `C=C1C(=O)O[C@@H]2[C@H]3C(C)=CC(=O)C3=C(C)[C@@H](OC(=O)/C(C)=C\C)[C@H](O)[C@@H]12`, the “activity change, negative = cytotoxicity” value was -0.524% [at 38.5 µM] (inactive).

For `C=C1CC2OC(=O)C(COC)C2C(OC(=O)/C(C)=C\C)CC2(C)OC1=CC2=O` (stereo unspecified), the “activity change, negative = cytotoxicity” value is -8.89% [at 38.5 µM] (inactive).

On to `CC(=O)O[C@@H]1[C@@H](OC(C)=O)[C@H](C)O[C@@H](O[C@H]2[C@@H]3C=CO[C@@H](O[C@@H]4O[C@H](CO)[C@@H](O)[C@H](O)[C@H]4O)[C@@H]3[C@@]3(CO)O[C@@H]23)[C@@H]1OC(=O)/C=C/c1ccccc1`, for which the “activity change, negative = cytotoxicity” value is -6.15% [at 25.3 µM] (inactive).

For the molecule `O=C(NCCCn1ccnc1)c1cc(-c2ccco2)on1`, the “activity change, negative = cytotoxicity” value is 1.07% (inactive).

Take `COc1ccc(C(=O)O[C@H]2C=COC=C3C=C4C(=O)N(C)C(=S)C(=O)N4[C@@H]32)cc1Oc1cc(C=O)ccc1O`: the “activity change, negative = cytotoxicity” value is -15.1% [at 25.3 µM] (inactive).

On to `C=C(C)Cn1c(SCC(=O)c2cccs2)nc2sc3c(c2c1=O)CCCC3`, for which the “activity change, negative = cytotoxicity” value was -28.1% (inactive).

Regarding `C=C1C(=O)O[C@@H]2/C=C(\C)CC/C=C(\C)CC[C@@H]12`, the “activity change, negative = cytotoxicity” value is 0.072% (inactive).

In the case of `O=C(Nc1ccc(-n2nc(C(F)(F)F)cc2C(F)(F)F)cc1)c1ccncc1F`, the “activity change, negative = cytotoxicity” value was -1.08% (inactive).

In the case of `C=C1CCC2[C@](C)(CCC[C@@]2(C)C=O)[C@H]1CC/C(C)=C/CO` (stereo partly specified), the “activity change, negative = cytotoxicity” value was -2.58% (inactive).

In the case of `CC(C)CCCCC(=O)N[C@@H](CO)C(=O)N[C@@H](CC(C)C)C(=O)[C@@]1(CO)CO1`, the “activity change, negative = cytotoxicity” value is -5.04% (inactive).
